Experimental data: the supplement of paper PMC10849652
Of roughly 7,900 targets only a part is listed; those with a hit were picked by preference. About 0.6% of all pairs of compound and target were hits.

Columns and labels:
Assay in all cases: log2 fold change, soluble protein after heating vs DMSO (PISA); higher = thermal stabilisation; K562 cells, 10 uM, 30 min; active = over 0.2 and 3.5 SD of the protein, either way, in both replicates (recomputed)
[1] = compound: CC1=C(C=C(C=C1)NC(=O)C2=CC(=CC=C2)C(C)(C)C#N)NC3=CC4=C(C=C3)N=CN(C4=O)C
Outline: (§1)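 K562 cells (2×10^6 cells/mL) were treated with 10 μM compound for 30 min, and aliquots were heated for 3 min over 48°C-58°C. Pooled aliquots were extracted in PBS with 0.5% NP-40 at 4°C, and the supernatant after 21,000xg for 90 min was measured by TMTpro 16plex LC-MS/MS with channel sums equalised. Reported thermal stability, relative to control samples and from duplicates, is a log2 fold change.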

[2] = compound: CC1=C(C=C(C=C1)NC(=O)C2=CC(=CC=C2)N(C)C)NC(=O)C3=CC=C(C=C3)O
Outline: as §1

[3] = compound: CC1=CC=C(C=C1)SC2=C3C=C(SC3=CN=C2)C(=O)N
Outline: as §1

[4] = compound: CC1=NC(=CC=C1)C2=C(N=C(N2)C(C)(C)C)C3=CC4=NC=CN=C4C=C3
Outline: as §1

Nexturastat A = compound: CCCCN(Cc1ccc(C(=O)NO)cc1)C(=O)Nc1ccccc1 [Nexturastat A]
Outline: as §1

vemurafenib = compound: CCCS(=O)(=O)Nc1ccc(F)c(C(=O)c2c[nH]c3ncc(-c4ccc(Cl)cc4)cc23)c1F [vemurafenib]
Outline: as §1

[5] = compound: CCCS(=O)(=O)Nc1ccc(F)c(C(=O)c2c[nH]c3ncc(Cl)cc23)c1F
Outline: as §1

[6] = compound: CCCc1cc(C)[nH]c(=O)c1CNC(=O)c1cc(-c2ccnc(N3CCN(C)CC3)c2)cc2c1cnn2C(C)C
Outline: as §1

givinostat = compound: CCN(CC)Cc1ccc2cc(COC(=O)Nc3ccc(C(=O)NO)cc3)ccc2c1 [givinostat]
Outline: as §1

barasertib = compound: CCN(CCCOc1ccc2c(Nc3cc(CC(=O)Nc4cccc(F)c4)[nH]n3)ncnc2c1)CCOP(=O)(O)O [barasertib]
Outline: as §1

Measured: log2 fold change

AGPAT5 (UniProt Q9NUQ2)
UniProt Q9NUQ2, sequence (Q9NUQ2 whole entry, looked up): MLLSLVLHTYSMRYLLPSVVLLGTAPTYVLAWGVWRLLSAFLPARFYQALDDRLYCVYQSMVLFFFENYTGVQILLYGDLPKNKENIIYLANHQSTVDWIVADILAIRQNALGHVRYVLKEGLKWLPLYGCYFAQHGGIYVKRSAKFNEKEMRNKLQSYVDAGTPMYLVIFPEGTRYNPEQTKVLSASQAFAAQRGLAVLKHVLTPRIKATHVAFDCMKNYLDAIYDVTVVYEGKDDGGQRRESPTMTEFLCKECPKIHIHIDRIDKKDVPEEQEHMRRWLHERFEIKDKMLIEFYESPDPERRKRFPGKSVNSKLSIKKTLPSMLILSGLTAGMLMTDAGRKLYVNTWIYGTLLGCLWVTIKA
inactive: [1] -0.02 | [2] -0.009 | [3] 0.012 | [4] -0.068 | Nexturastat A -0.061 | vemurafenib 0.008 | [5] 0.095 | [6] -0.088 | givinostat -0.05 | barasertib 0.015

ATP12A isoform 2 (UniProt P54707)
UniProt P54707, sequence (P54707 whole entry, looked up): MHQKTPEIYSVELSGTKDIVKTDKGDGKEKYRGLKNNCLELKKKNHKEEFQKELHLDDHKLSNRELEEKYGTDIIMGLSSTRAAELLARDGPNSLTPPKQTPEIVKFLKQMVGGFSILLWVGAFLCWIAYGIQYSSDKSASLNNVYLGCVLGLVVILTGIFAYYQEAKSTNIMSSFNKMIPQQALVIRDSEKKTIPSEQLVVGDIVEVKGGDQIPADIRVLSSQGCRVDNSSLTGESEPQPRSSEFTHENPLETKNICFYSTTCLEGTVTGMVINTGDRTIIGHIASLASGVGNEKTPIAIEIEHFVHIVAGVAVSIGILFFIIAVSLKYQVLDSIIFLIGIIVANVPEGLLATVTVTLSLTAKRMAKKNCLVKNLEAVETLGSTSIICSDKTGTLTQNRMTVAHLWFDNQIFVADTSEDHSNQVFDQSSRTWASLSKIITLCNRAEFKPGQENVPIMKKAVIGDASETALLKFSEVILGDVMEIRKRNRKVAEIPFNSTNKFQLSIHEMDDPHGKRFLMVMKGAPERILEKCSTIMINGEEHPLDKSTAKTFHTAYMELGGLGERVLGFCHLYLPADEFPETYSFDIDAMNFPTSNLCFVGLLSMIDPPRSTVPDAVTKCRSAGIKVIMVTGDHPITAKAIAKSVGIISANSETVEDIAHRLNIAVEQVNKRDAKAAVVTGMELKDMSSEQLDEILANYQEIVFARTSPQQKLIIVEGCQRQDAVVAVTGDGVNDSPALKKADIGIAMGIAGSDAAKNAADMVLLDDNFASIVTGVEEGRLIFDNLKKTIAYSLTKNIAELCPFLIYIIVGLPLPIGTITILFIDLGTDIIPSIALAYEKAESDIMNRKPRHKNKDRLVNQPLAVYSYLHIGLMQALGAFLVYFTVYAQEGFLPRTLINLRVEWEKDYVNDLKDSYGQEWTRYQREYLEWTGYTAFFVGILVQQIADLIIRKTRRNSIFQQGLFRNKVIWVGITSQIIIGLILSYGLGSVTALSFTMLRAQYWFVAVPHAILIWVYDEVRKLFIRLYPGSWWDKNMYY
inactive: [1] -0.001 | [2] -0.006 | [3] 0 | [4] 0.005 | Nexturastat A -0.132 | vemurafenib -0.03 | [5] -0.072 | [6] -0.021 | givinostat -0.009 | barasertib 0.015

BCL9L (UniProt Q86UU0)
UniProt Q86UU0, sequence (Q86UU0 whole entry, looked up): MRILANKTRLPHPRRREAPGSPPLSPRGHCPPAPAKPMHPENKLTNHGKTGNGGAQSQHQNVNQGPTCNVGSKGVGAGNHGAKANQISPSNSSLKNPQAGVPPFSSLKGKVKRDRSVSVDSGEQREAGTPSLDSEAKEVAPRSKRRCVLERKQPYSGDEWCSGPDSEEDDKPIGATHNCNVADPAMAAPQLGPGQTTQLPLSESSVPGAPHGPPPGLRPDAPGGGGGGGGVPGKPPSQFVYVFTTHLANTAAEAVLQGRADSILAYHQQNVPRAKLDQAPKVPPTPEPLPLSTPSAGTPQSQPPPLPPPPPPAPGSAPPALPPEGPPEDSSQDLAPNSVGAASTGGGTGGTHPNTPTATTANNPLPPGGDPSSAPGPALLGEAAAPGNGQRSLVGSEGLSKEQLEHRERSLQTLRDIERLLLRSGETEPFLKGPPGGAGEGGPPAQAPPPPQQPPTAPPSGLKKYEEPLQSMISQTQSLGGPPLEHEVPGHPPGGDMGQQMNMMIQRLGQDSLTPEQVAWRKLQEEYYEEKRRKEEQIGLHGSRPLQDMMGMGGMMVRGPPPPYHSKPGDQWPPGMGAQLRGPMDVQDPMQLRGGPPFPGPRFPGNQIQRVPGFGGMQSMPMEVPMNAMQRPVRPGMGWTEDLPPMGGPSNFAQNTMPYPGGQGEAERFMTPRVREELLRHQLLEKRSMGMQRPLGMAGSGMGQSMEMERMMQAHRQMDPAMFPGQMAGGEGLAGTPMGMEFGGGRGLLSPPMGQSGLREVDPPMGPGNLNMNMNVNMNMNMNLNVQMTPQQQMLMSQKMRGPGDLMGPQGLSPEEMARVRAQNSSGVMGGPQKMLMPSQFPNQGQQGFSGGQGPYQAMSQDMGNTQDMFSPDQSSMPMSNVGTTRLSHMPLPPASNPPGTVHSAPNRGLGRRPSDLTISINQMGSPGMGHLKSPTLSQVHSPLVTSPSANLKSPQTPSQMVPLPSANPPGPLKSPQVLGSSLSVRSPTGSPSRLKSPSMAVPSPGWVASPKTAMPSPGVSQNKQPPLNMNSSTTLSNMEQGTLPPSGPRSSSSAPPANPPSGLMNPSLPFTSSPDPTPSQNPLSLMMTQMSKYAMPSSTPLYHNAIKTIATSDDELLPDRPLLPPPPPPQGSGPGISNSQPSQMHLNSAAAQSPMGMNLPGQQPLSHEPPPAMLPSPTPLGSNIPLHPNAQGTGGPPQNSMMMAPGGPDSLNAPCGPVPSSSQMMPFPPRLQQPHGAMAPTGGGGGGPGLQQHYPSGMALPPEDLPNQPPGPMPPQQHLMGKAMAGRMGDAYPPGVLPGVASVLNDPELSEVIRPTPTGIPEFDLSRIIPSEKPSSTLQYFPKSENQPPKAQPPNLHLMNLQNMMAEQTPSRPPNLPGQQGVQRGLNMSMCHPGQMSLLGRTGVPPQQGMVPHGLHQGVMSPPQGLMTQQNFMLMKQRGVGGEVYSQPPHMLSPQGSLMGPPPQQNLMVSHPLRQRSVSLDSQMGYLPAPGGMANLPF
inactive: [1] -0.046 | [2] -0.012 | [3] 0.005 | [4] -0.033 | Nexturastat A -0.033 | vemurafenib -0.037 | [5] -0.014 | [6] -0.029 | givinostat 0.043 | barasertib -0.001

BRIX1 (UniProt Q8TDN6)
UniProt Q8TDN6, sequence (Q8TDN6 whole entry, looked up): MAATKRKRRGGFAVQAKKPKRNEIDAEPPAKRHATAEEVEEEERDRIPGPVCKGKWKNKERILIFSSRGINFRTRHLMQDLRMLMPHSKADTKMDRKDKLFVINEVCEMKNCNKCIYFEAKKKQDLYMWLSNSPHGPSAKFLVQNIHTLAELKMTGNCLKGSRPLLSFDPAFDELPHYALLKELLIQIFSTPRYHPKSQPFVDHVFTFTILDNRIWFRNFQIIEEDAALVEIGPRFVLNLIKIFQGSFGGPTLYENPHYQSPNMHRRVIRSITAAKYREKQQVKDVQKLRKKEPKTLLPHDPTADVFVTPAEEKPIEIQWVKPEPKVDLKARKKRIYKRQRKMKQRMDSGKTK
inactive: [1] 0.038 | [2] -0.061 | [3] -0.09 | [4] -0.134 | Nexturastat A 0.37 | vemurafenib -0.11 | [5] 0.008 | [6] 0.159 | givinostat 0.15 | barasertib -0.197

ADD2 (UniProt P35612)
UniProt P35612, sequence (P35612 whole entry, looked up): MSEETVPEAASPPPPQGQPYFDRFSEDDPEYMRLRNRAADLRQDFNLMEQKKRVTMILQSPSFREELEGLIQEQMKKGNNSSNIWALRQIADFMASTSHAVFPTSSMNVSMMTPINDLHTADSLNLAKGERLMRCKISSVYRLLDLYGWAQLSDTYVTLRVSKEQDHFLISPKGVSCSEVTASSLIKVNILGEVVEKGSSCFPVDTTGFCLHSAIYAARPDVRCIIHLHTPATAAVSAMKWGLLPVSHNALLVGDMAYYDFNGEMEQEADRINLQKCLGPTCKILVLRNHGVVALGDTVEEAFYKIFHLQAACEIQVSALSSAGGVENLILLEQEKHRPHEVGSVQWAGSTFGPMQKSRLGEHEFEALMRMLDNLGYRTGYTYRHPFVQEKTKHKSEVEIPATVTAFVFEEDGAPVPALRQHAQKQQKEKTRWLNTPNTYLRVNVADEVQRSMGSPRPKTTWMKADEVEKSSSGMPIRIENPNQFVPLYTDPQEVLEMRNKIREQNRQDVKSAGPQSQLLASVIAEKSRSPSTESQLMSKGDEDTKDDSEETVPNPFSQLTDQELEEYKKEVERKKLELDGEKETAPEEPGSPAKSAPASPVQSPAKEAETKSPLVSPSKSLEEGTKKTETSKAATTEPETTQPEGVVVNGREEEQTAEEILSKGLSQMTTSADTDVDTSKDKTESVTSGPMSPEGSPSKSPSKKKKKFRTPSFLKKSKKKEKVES
inactive: [1] -0.014 | [2] 0.018 | [3] -0.01 | [4] 0.002 | Nexturastat A 0.026 | vemurafenib -0.03 | [5] -0.002 | [6] 0.01 | givinostat -0.007 | barasertib -0.011

AKR1C2 (UniProt P52895)
UniProt P52895, sequence (P52895 whole entry, looked up): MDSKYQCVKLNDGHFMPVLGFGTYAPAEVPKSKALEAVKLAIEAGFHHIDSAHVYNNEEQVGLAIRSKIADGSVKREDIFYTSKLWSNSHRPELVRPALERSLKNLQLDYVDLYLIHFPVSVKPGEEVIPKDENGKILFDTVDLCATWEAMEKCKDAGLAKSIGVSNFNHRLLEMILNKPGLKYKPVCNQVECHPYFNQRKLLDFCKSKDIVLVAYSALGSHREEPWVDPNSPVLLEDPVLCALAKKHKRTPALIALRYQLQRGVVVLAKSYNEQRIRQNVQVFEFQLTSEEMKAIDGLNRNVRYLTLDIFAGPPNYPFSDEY
inactive: [1] -0.153 | [2] -0.222 | [3] -0.166 | [4] -0.077 | Nexturastat A 0.205 | vemurafenib -0.046 | [5] -0.179 | [6] 0.024 | givinostat 0.159 | barasertib -0.018
